Inconclusive results are not listed. Calls of active or inactive are those of the source. Unless noted, calls come from the whole dose curve; as a rule, active = well fitted curve in the direction sought with a large enough effect in the repeat runs; inconclusive = weak or mixed curves; inactive = no such curve, though single readings can be large; an effect the other way counts as inactive or inconclusive.
Experiments:
[1] = qHTS assay to identify small molecule agonists of the hypoxia (HIF-1) signaling pathway (AID 1224846; active = well fitted activation curve with a large enough effect in the signal ratio in the repeat runs, not every such curve was filed as active; the % refers to the signal ratio)
How it was run: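 Compounds added to ME-180 cells carrying hypoxia-response-element beta-lactamase reporter (0.5% dialyzed FBS, 5 h preplating), 17 h at 37C; agonist activity detected by CCF4-AM B/G FRET read-out.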

[2] = qHTS assay to identify small molecule agonists of H2AX - cell viability counter screen (AID 1224847; calls by dose curve; note: top concentration of the series differs between compounds; nearly all actives have a fitted effect of over 30% in size)
How it was run: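 Wild-type CHO-K1 cells (10% FBS medium) were plated overnight at 37C, exposed to compounds at 15 concentrations for 3 hr at 37C (0.76% DMSO final), and viability was read as CellTiter-Glo luminescence after 30 min at room temperature.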

[3] = qHTS RealTime-Glo MT Cell Viability Assay in HepG2 cells - 24 hour (AID 1224867); note: nearly all actives have a fitted effect of over 50% in size
How it was run: (§1)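 Compound treatment began 5 h after plating HepG2 cells (600/well) with NanoLuc luciferase and prosubstrate. Plates stayed at 37 C for 40 h; luminescence was captured at six time points, 0 h through 40 h.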

[4] = qHTS RealTime-Glo MT Cell Viability Assay in HEK293 cells - 32 hour (AID 1224868); note: top concentration of the series differs between compounds; nearly all actives have a fitted effect of over 50% in size
How it was run: (§2)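 Quantitative high-throughput screen of the Tox21 10K library in HEK293: cells and RealTime-Glo reagents plated together, compound added at 5 h, luminescence monitored through 40 h at 37 C.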

[5] = qHTS RealTime-Glo MT Cell Viability Assay in HepG2 cells - 40 hour (AID 1224870); note: nearly all actives have a fitted effect of over 50% in size
How it was run: (§3)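 HepG2 cells mixed with RealTime-Glo MT reagents (NanoLuc plus cell-permeant prosubstrate) were seeded at 600 cells/well, incubated 5 h at 37 C/5% CO2, then pinned with compounds in DMSO; nonlytic luminescence tracked viability during 40 h treatment.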

[6] = A CellTox Green Cytotoxicity Assay to monitor cytotoxicity in HEK293 cells - 40 hour (AID 1224871); note: nearly all actives have a fitted effect of over 45% in size
How it was run: (§4)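 Fluorescence from a DNA-binding dye excluded by viable cells was measured repeatedly in the same HEK293 wells (600 cells/well) during continuous compound exposure at 37 C. Each assay gives one read point: 0, 8, 16, 24, 32 or 40 h.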

[7] = qHTS RealTime-Glo MT Cell Viability Assay in HEK293 cells - 16 hour (AID 1224872); note: top concentration of the series differs between compounds; nearly all actives have a fitted effect of over 50% in size
How it was run: as §2

[8] = qHTS RealTime-Glo MT Cell Viability Assay in HepG2 cells - 8 hour (AID 1224873); note: nearly all actives have a fitted effect of over 55% in size
How it was run: as §3

[9] = qHTS RealTime-Glo MT Cell Viability Assay in HEK293 cells - 40 hour (AID 1224874); settings: RealTime-Glo luminescence; max response: active compounds read low; note: nearly all actives have a fitted effect of over 50% in size
How it was run: (§5)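 Luminescence, which tracks viable cell number through reduction of the prosubstrate to a NanoLuc substrate, was read over continuous 37 C culture. Cells (600/well) were premixed with reagent and rested 5 h before 23 nL of compound in DMSO was pinned.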

[10] = A CellTox Green Cytotoxicity Assay to monitor cytotoxicity in HEK293 cells - 24 hour (AID 1224875); note: series mostly up to about 77 µM; nearly all actives have a fitted effect of over 45% in size
How it was run: as §4

[11] = qHTS RealTime-Glo MT Cell Viability Assay in HepG2 cells - 32 hour (AID 1224877); note: nearly all actives have a fitted effect of over 55% in size
How it was run: as §1

[12] = A CellTox Green Cytotoxicity Assay to monitor cytotoxicity in HepG2 cells - 24 hour (AID 1224878); note: nearly all actives have a fitted effect of over 45% in size
How it was run: (§6)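 Real-time cytotoxicity: fluorescence of a cell-impermeant cyanine dye binding DNA of dead HepG2 cells, measured repeatedly (0–40 h) during compound exposure at 37 C. Cells seeded 600/well with reagent, dosed after 5 h.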

[13] = A CellTox Green Cytotoxicity Assay to monitor cytotoxicity in HepG2 cells - 40 hour (AID 1224879); note: nearly all actives have a fitted effect of over 40% in size
How it was run: as §6

[14] = qHTS RealTime-Glo MT Cell Viability Assay in HEK293 cells - 0 hour (AID 1224880); note: top concentration of the series differs between compounds; nearly all actives have a fitted effect of over 45% in size
How it was run: as §5

[15] = A CellTox Green Cytotoxicity Assay to monitor cytotoxicity in HepG2 cells - 0 hour (AID 1224882); note: nearly all actives have a fitted effect of over 35% in size
How it was run: as §6

[16] = A CellTox Green Cytotoxicity Assay to monitor cytotoxicity in HEK293 cells - 0 hour (AID 1224869); note: nearly all actives have a fitted effect of over 50% in size
How it was run: as §4

[17] = A CellTox Green Cytotoxicity Assay to monitor cytotoxicity in HepG2 cells - 16 hour (AID 1224876); note: nearly all actives have a fitted effect of over 45% in size
How it was run: as §6

[18] = A CellTox Green Cytotoxicity Assay to monitor cytotoxicity in HEK293 cells - 32 hour (AID 1224881); note: nearly all actives have a fitted effect of over 40% in size
How it was run: as §4
% is set by controls: 0 for no effect and ±100 for the full control effect.

COc1cc(N)c(Cl)cc1C(=O)NC1CN2CCC1CC2 (stereo unspecified)
inactive: outcome [1] | Potency [2] | Potency [3] | Potency [4] | Potency [5] | Potency [6] | Potency [7] | Potency [8] | max response [9] -15.3% | Potency [10] | Potency [11] | Potency [12] | Potency [13] | Potency [14] | Potency [15]

O=C(Cl)c1ccc(Cl)cc1
inactive: outcome [1] | Potency [2] | Potency [3] | Potency [16] | Potency [6] | Potency [8] | Potency [10] | Potency [17] | Potency [12] | Potency [13] | Potency [14] | Potency [15]

O=[N+]([O-])c1cc(Cl)ccc1Cl
inactive: outcome [1] | Potency [2] | Potency [3] | Potency [4] | Potency [16] | Potency [5] | Potency [7] | Potency [8] | max response [9] -0.799% | Potency [10] | Potency [17] | Potency [11] | Potency [12] | Potency [13] | Potency [14] | Potency [15]

Oc1ccc(I)cc1
inactive: outcome [1] | Potency [2] | Potency [3] | Potency [4] | Potency [5] | Potency [6] | Potency [7] | Potency [8] | max response [9] -9.46% | Potency [10] | Potency [17] | Potency [11] | Potency [12] | Potency [13] | Potency [18] | Potency [15]

NNC(=O)c1ccccc1
inactive: outcome [1] | Potency [2] | Potency [3] | Potency [4] | Potency [16] | Potency [5] | Potency [6] | Potency [7] | Potency [8] | Potency [10] | Potency [17] | Potency [12] | Potency [13] | Potency [14] | Potency [18] | Potency [15]

CCCCCCCCCCCCCN1CC(C)OC(C)C1 (stereo unspecified)
inactive: outcome [1] | Potency [2] | Potency [3] | Potency [4] | Potency [5] | Potency [6] | Potency [7] | Potency [8] | max response [9] -1.65% | Potency [10] | Potency [17] | Potency [12] | Potency [14] | Potency [18] | Potency [15]

O=C(O)COc1nc(Cl)c(Cl)cc1Cl
inactive: outcome [1] | Potency [2] | Potency [3] | Potency [5] | Potency [7] | Potency [8] | Potency [11] | Potency [13] | Potency [14]

Oc1ccccc1Br
inactive: outcome [1] | Potency [2] | Potency [3] | Potency [4] | Potency [5] | Potency [6] | Potency [7] | Potency [8] | max response [9] 3.02% | Potency [10] | Potency [17] | Potency [11] | Potency [12] | Potency [13] | Potency [14] | Potency [18] | Potency [15]

CN(C)[C@@H]1C(=O)C(C(N)=O)=C(O)[C@@]2(O)C(=O)C3=C(O)c4c(O)ccc(Cl)c4[C@@](C)(O)[C@H]3C[C@@H]12
inactive: outcome [1] | Potency [2] | Potency [3] | Potency [16] | Potency [5] | Potency [6] | Potency [7] | Potency [8] | Potency [10] | Potency [17] | Potency [11] | Potency [12] | Potency [13] | Potency [14] | Potency [15]

ClC(Cl)=C(Cl)Cl
inactive: outcome [1] | Potency [2] | Potency [3] | Potency [4] | Potency [16] | Potency [5] | Potency [6] | Potency [7] | Potency [8] | max response [9] 0.0111% | Potency [10] | Potency [17] | Potency [12] | Potency [13] | Potency [14] | Potency [15]

COc1ccc(OC)c(CC(C)N)c1 (stereo unspecified)
inactive: outcome [1] | Potency [2] | Potency [3] | Potency [4] | Potency [5] | Potency [6] | Potency [7] | Potency [8] | max response [9] -2.46% | Potency [10] | Potency [17] | Potency [12] | Potency [13] | Potency [14] | Potency [18] | Potency [15]

O=C(NC(=O)c1c(F)cccc1F)Nc1cc(Cl)c(OC(F)(F)C(F)F)c(Cl)c1
inactive: outcome [1] | Potency [2] | Potency [3] | Potency [4] | Potency [16] | Potency [5] | Potency [6] | Potency [7] | Potency [8] | Potency [10] | Potency [17] | Potency [11] | Potency [12] | Potency [14]

BrCC(Br)c1ccccc1 (stereo unspecified)
inactive: outcome [1] | Potency [2] | Potency [3] | Potency [4] | Potency [5] | Potency [6] | Potency [7] | Potency [8] | Potency [10] | Potency [17] | Potency [11] | Potency [12] | Potency [13] | Potency [14] | Potency [18] | Potency [15]

CN(CCCC(O)c1cccnc1)N=O (stereo unspecified)
inactive: outcome [1] | Potency [2] | Potency [3] | Potency [4] | Potency [16] | Potency [5] | Potency [6] | Potency [7] | Potency [8] | max response [9] -1.33% | Potency [10] | Potency [17] | Potency [12] | Potency [14] | Potency [18] | Potency [15]

c1ccc(OCC2CO2)cc1 (stereo unspecified)
inactive: outcome [1] | Potency [2] | Potency [3] | Potency [4] | Potency [16] | Potency [5] | Potency [6] | Potency [7] | Potency [8] | max response [9] 7.88% | Potency [10] | Potency [11] | Potency [12] | Potency [13] | Potency [14] | Potency [18]

Cc1cc(Cl)ccc1O[C@H](C)C(=O)O
inactive: outcome [1] | Potency [2] | Potency [3] | Potency [4] | Potency [16] | Potency [6] | Potency [7] | Potency [8] | max response [9] -1.32% | Potency [10] | Potency [17] | Potency [11] | Potency [12] | Potency [13] | Potency [14] | Potency [15]
